In PubChem BioAssay (Tox21) one finds Potency and outcome data, which are given here for four molecules.

Assay [1] is described as follows: qHTS assay to identify small molecule agonists of the AP-1 signaling pathway - cell viability counter screen (AID 1159525; calls by dose curve; note: nearly all actives have a fitted effect of over 55% in size; note: potency is the fitted concentration of half-maximal effect). In a few lines: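 AP-1-bla ME-180 cells in Opti-MEM with 0.5% dialyzed FBS, compound exposure 5 h at 37 C in 15-point titration. Viability read in the same wells as ATP content by CellTiter-Glo luminescence, normalised to tetra-n-octylammonium bromide and DMSO controls.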
Background: Quantitative high-throughput screening tests each substance at several concentrations.

Assay [2] can be described thus: qHTS RealTime-Glo MT Cell Viability Assay in HepG2 cells - 40 hour (AID 1224870). Note: nearly all actives have a fitted effect of over 50% in size. The procedure, abridged:
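HepG2 cells (600/well) mixed with RealTime-Glo MT reagent, settled 5 h at 37 C/5% CO2 before compound addition. Nonlytic NanoLuc luminescence from viable-cell prosubstrate reduction read repeatedly during 40 h treatment at 37 C.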

The nature of assay [3]: A CellTox Green Cytotoxicity Assay to monitor cytotoxicity in HEK293 cells - 40 hour (AID 1224871). Note: potency is the fitted concentration of half-maximal effect; nearly all actives have a fitted effect of over 45% in size. In a few lines: (§1)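 Cytotoxicity was tracked continuously in HEK293 cells by a DNA-binding dye excluded from viable cells. Compounds were transferred in DMSO 5 h after seeding; fluorescence was recorded at intervals up to 40 h.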
Assay [4] in a line: qHTS RealTime-Glo MT Cell Viability Assay in HEK293 cells - 40 hour (AID 1224874). Note: potency is the fitted concentration of half-maximal effect; nearly all actives have a fitted effect of over 50% in size. The following applies: RealTime-Glo luminescence; max response: stronger effect = lower value. In a few lines:
(§2)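 Nonlytic bioluminescent viability monitoring. HEK293 at 600 cells/well with reagent; 5 h settle; compound transfer by pintool; plates held at 37 C and read at set time points.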

Assay [5] in a line: A CellTox Green Cytotoxicity Assay to monitor cytotoxicity in HepG2 cells - 16 hour (AID 1224876). Note: nearly all actives have a fitted effect of over 45% in size. The procedure, abridged: (§3)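 Real-time, homogeneous cytotoxicity readout: dead-cell DNA staining by CellTox Green in HepG2 monolayers, fluorescence measured at timed intervals up to 40 h of continuous compound exposure.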
A short description of assay [6]: qHTS RealTime-Glo MT Cell Viability Assay in HepG2 cells - 32 hour (AID 1224877). Note: nearly all actives have a fitted effect of over 55% in size. In a few lines:
(§4)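 HepG2 cells (600/well) were dispensed with RealTime-Glo reagents, incubated 5 h at 37 °C, then treated with compounds in DMSO for up to 40 h. Nonlytic NanoLuc luminescence reflecting viable cells was read at each stated time point.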

The nature of assay [7]: qHTS RealTime-Glo MT Cell Viability Assay in HEK293 cells - 0 hour (AID 1224880). Note: top concentration of the series differs between compounds; nearly all actives have a fitted effect of over 45% in size. The procedure, abridged:
as §2

Assay [8] can be described thus: A CellTox Green Cytotoxicity Assay to monitor cytotoxicity in HEK293 cells - 16 hour (AID 1224888). Note: nearly all actives have a fitted effect of over 35% in size. In a few lines: as §1
Assay [9] can be described thus: qHTS RealTime-Glo MT Cell Viability Assay in HepG2 cells - 0 hour (AID 1224889). Note: nearly all actives have a fitted effect of over 50% in size. Note: potency is the fitted concentration of half-maximal effect. The procedure, abridged:
as §4

Assay [10] can be described thus: A CellTox Green Cytotoxicity Assay to monitor cytotoxicity in HepG2 cells - 8 hour (AID 1224890). Note: nearly all actives have a fitted effect of over 45% in size. In a few lines: as §3
A short description of assay [11]: qHTS assay to identify small molecule antagonists of the estrogen receptor alpha (ER-alpha) signaling pathway using the BG1 cell line in the presence of 0.1 nM 17-beta-estradiol - cell viability counter screen (AID 1259241). Note: nearly all actives have a fitted effect of over 40% in size. In a few lines:
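VM7Luc4E2, 4,000 cells/well, phenol red-free medium + 10% charcoal-stripped FBS; 24 hr plating; cpd + 0.1 nM E2 final, 22 hr 37C/5% CO2; CellTiter-Fluor 30 min, fluorescence.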

A short description of assay [12]: qHTS assay to identify small molecule antagonists of the androgen receptor (AR) signaling pathway using the MDA cell line in the presence of 0.5 nM R1881 - cell viability counter screen (AID 1259242). Note: nearly all actives have a fitted effect of over 45% in size. Note: potency is the fitted concentration of half-maximal effect. In a few lines: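 Cytotoxicity toward MDA-kb2 cells is measured by CellTiter-Fluor live-cell protease fluorescence after 16 hr compound exposure at 37C in the presence of 0.5 nM R1881 stimulator.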

Assay [13] is described as follows: qHTS assay to identify small molecule HDAC inhibitors - cell viability counter screen (AID 1259365). Note: series mostly up to about 92 µM; nearly all actives have a fitted effect of over 50% in size. In a few lines: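 Luminescence from CellTiter-Glo, developed 30min at room temperature, reports viability of wild-type HCT-116 cells treated 2hr with compounds at 37 C and 5% CO2 after overnight plating.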
Assay [14] is described as follows: qHTS assay to identify small molecule antagonists of the sonic hedgehog signaling (Shh) pathway (AID 1259369; calls by dose curve). The procedure, abridged:
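Inhibition of Shh signalling is measured as reduced Gli1-response-element firefly luciferase output in an NIH/3T3-derived stable reporter clone stimulated with conditioned medium for 24hr.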

The target of assay [15] is Voltage-gated inwardly rectifying potassium channel KCNH2 (Homo sapiens) (UniProt Q12809). The assay is described as follows: Human Ether-a-go-go-Related Gene (hERG) channel small molecule antagonists: fluorescence cell-based qHTS assay (AID 1671200). Note: nearly all actives have a fitted effect of over 50% in size. Note: potency is the fitted concentration of half-maximal effect. The procedure, abridged:
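Channel function was assessed by thallium flux. Cells seeded the previous day and kept at 37 C took up FluxOR II dye over 1 h in the dark at room temperature, then sat another 10 min before stimulation.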
A general note: Block of hERG is tested as a sign of cardiac risk.

The target of assay [16] is Nuclear receptor subfamily 1 group I member 3 (Homo sapiens) (UniProt Q14994). The assay is described as follows: qHTS assay to identify small molecule antagonists of the constitutive androstane receptor (CAR) signaling pathway (AID 1224838). Note: nearly all actives have a fitted effect of over 40% in size. The procedure, abridged:
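Compounds were titrated across 15 concentrations onto HepG2 cells double-stably expressing hCAR and a CYP2B6-2.2kb reporter, together with 50 nM CITCO (final). After 24 h at 37 C, luciferase activity was measured by luminescence.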

Assay [17] in a line: qHTS assay to identify small molecule agonists or antagonists of the thyroid stimulating hormone receptor (TSHR) signaling pathway - wild type cell line counter screen (AID 1259384; calls by dose curve). The procedure, abridged:
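Wild-type Hek293 cells, 800/well, 18 h at 37C, then compound with Ro20-1724 for 30 min RT. cAMP by HTRF (cAMP-d2/anti-cAMP cryptate), 1 h RT, fluorescence read. 15 concentrations, triplicates.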

The target of assay [18] is Cytochrome P450 1A2 (Homo sapiens) (UniProt P05177). The assay can be described thus: Cytochrome P450 Family 1 Subfamily A Member 2 (CYP1A2) small molecule antagonists: luciferase reporter qHTS assay (AID 1671199). Note: nearly all actives have a fitted effect of over 50% in size. Note: potency is the fitted concentration of half-maximal effect. The procedure, abridged: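 Inhibition of CYP1A2 conversion of proluciferin to luciferin, detected by luminescence. Reaction run 1 h at room temperature with NADPH regeneration after brief compound preincubation.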
In general terms: A reporter such as luciferase makes a cellular process visible.

A short description of assay [19]: qHTS assay for small molecule agonists of the p53 signaling pathway (AID 651631; calls by dose curve; note: potency is the fitted concentration of half-maximal effect; nearly all actives have a fitted effect of over 15% in size). In a few lines: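 Read-out is beta-lactamase FRET fluorescence measured 2 h after substrate addition at room temperature, in HCT-116 cells with a p53 response element-driven reporter exposed to compounds for 16 h at 37 °C.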
Assay [20] can be described thus: qHTS assay to identify small molecule agonists of the estrogen related receptor signaling pathway with the pleiotropic PPARgamma coactivator (PGC) (AID 1224823). The procedure, abridged: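 Cell-based luciferase assay in the NTP-supplied PGC/ERR line, 2,000 cells/well; 18 h compound exposure at 37 C, luminescence after One-Glo.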

Results filed as inconclusive are left out. Calls of active or inactive are those of the source. Unless noted, calls come from the whole dose curve; as a rule, active = well fitted curve in the direction sought with a large enough effect in the repeat runs; inconclusive = weak or mixed curves; inactive = no such curve, though single readings can be large; an effect the other way counts as inactive or inconclusive.

Sequence of Cytochrome P450 1A2 (Homo sapiens) (P05177 whole entry, looked up): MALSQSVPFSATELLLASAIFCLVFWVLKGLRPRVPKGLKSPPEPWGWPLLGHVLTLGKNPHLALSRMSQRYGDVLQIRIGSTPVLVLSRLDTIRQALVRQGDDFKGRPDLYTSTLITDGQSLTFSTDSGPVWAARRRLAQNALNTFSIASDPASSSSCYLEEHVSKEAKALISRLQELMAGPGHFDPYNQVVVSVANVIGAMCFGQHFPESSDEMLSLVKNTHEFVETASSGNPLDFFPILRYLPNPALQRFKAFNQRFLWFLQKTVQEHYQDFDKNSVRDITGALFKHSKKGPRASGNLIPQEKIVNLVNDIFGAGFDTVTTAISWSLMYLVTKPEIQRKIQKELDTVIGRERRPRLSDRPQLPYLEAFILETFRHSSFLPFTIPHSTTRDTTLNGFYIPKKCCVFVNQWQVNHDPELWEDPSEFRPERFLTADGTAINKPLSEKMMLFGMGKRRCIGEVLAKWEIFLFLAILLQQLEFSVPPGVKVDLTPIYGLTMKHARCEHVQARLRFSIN
Sequence of Nuclear receptor subfamily 1 group I member 3 (Homo sapiens) (Q14994 whole entry, looked up): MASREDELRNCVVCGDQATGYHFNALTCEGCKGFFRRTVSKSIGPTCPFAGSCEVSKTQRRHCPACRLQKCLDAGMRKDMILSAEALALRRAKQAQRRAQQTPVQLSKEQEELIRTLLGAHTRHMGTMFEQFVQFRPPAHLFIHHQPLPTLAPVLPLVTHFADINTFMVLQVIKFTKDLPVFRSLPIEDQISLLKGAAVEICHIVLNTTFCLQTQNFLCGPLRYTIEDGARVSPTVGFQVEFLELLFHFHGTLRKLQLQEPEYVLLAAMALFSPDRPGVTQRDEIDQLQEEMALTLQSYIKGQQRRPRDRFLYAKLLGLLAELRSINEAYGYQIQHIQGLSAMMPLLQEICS
Sequence of Voltage-gated inwardly rectifying potassium channel KCNH2 (Homo sapiens) (Q12809 whole entry, looked up): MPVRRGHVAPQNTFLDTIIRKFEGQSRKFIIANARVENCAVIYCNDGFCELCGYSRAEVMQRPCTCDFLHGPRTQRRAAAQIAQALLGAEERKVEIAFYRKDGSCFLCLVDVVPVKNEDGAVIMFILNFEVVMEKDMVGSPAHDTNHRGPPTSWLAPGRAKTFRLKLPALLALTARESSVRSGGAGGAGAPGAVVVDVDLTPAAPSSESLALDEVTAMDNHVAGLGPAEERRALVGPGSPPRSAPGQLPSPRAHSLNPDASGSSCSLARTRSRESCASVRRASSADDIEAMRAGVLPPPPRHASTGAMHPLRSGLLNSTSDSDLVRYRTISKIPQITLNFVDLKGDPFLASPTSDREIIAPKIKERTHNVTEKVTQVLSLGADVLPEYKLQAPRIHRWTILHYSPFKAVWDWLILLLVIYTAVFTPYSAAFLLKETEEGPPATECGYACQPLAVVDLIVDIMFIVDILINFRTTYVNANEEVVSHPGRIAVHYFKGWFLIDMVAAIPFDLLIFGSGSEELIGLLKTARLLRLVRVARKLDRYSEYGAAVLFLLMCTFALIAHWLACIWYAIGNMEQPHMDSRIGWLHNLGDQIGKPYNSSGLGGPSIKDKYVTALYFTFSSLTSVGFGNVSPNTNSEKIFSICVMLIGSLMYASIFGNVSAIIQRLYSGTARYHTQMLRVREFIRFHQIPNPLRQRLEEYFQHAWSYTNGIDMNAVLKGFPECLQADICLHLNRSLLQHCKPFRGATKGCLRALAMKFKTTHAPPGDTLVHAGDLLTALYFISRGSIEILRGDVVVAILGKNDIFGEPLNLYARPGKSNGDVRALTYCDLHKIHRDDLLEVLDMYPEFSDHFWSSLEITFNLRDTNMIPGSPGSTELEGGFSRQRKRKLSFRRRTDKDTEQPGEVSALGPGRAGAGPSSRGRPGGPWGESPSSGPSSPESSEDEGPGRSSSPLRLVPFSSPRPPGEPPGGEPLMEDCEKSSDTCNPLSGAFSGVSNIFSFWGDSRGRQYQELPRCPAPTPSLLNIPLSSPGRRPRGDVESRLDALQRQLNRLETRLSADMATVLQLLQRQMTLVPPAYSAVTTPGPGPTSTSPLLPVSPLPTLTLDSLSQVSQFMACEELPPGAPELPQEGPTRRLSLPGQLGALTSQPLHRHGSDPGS

As for `C[C@]12CC[C@@H](O)C[C@@H]1CC[C@@H]1[C@@H]2CC[C@]2(C)C(=O)CC[C@@H]12`, the Potency in assay [1] was 49 µM (active); in assay [3] it was 49 µM (active); in assay [4], 24.5 µM (active); in assay [9], 34.7 µM (active); in assay [14], 19.3 µM (active). For the same molecule, the Potency entry in assay [2], in assay [5], in assay [6], in [8], in assay [10] and in assay [11] was “inactive” throughout. Further, the Potency result in assay [12] and in assay [15] was “inactive” throughout. Also, the molecule was classed as inactive in assay [7] and in assay [13].
As to `Cc1cc(C)c(C(=O)P(=O)(c2ccccc2)c2ccccc2)c(C)c1`, the Potency is 38.9 µM (active) in assay [1], 38.9 µM (active) in assay [4], 4.33 µM (active) in [14] and 19.5 µM (active) in [15]. Also, the Potency entry in [16], in assay [2], in assay [6], in assay [8], in [10] and in assay [11] was “inactive” throughout. In addition, the Potency entry in [12] and in [18] was “inactive” throughout. Moreover, the molecule was classed as inactive in assay [13] and in assay [17].
`Cc1cc(C(C)(C)c2ccc(O)c(C)c2)ccc1O`: the Potency in assay [19] is 13 µM (active); in assay [4], 20.8 µM (active); in assay [14], 16.4 µM (active); in assay [18], 33.9 µM (active). Moreover, the Potency result in assay [1], in assay [16], in [2], in [5], in [6] and in assay [9] was “inactive” each time. Further, the Potency result in [10] and in assay [11] was “inactive” each time. The molecule was classed as inactive in assay [7], in assay [13] and in assay [17].
Consider `CO/C=C(/C(=O)OC)c1ccccc1Oc1cc(Oc2ccccc2C#N)ncn1`, for which the Potency result in [20], in [16], in [2], in assay [5], in [8] and in [10] was “inactive” in each case. Further, in assay [15], the Potency result was “inactive”. The Potency is 4.9 µM (active) in assay [3]; 33.8 µM (active) in assay [4]; 24.3 µM (active) in assay [12]; 0.327 µM (active) in assay [14]; 41.4 µM (active) in [18]. In addition, the outcome in assay [13] and in [17] was inactive.
